This is a sample that favours compounds with a hit; in the whole collection about 2.3% have one here.
CHRM1 agonist: human M1 muscarinic receptor agonism | activation, % at 3 µM | CHO-K1 hM1, Fluo-8 calcium fluorescence, agonist mode; 0% DMSO, 100% acetylcholine EC100 | 0.33% of 360,000 active | P11229;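 active means activation above the run's mean compound activation plus 3 SD, cut at about 16% in these data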;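 further: peak over basal fluorescence ratio within a 140 s kinetic read after compound addition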
Target sequence (P11229 whole entry, looked up): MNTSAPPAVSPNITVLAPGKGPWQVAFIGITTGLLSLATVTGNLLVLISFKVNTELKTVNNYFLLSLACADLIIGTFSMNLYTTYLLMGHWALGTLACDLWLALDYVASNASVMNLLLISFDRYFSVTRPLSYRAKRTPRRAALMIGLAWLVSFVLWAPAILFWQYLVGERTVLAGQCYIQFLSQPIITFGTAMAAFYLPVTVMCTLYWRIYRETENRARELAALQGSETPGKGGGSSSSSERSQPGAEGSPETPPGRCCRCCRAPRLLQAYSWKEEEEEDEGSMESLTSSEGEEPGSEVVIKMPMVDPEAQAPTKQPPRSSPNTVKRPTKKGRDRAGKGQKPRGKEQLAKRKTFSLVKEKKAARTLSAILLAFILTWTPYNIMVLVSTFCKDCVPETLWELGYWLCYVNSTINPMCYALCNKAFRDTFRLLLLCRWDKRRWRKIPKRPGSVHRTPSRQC
M1 antag: blocks human M1 muscarinic receptor | inhibition, % at 3 µM | P11229 | CHO-K1 hM1, Fluo-8 calcium fluorescence, ACh EC80 antagonist | 1.3% of 360,000 active;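 active means percent inhibition above its own plate's cutoff, namely the mean of that plate's compound wells plus 3 SD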;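 further: peak over basal fluorescence ratio during 140 s after agonist addition; 0% = ACh EC80 plus DMSO and 100% = DMSO alone without agonist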
M1 ag parental: nonselective activator or artifact in parental CHO-K1 cells; Fluo-8 calcium fluorescence; scaled to maximal ATP response, vehicle zero; activation, % at 3 µM; 0.48% of 360,000 active; AID 602248; in the data active means activation above about 15%;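 further: untransfected CHO-K1 host cells lacking M1 receptor as counterscreen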
M1 PAM: human CHRM1 positive allosteric modulation; P11229; CHO-K1 hM1, Fluo-8 calcium fluorescence, ACh EC20; 0% = ACh EC20, 100% = maximal ACh; activation, % at 3 µM; 0.088% of 360,000 active; in the data active means activation above about 19%, passing the limit was not always enough
CHO-K1 Ca PAM: nonselective activator or artifact in parental CHO-K1 calcium assay; 0.02% of 360,000 active; ATP EC20, Fluo-8 calcium fluorescence; 0% at ATP EC20, 100% at ATP max; activation, % at 3 µM;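 active means activation above the run cutoff, the mean activation of all test compounds plus 3 SD, cut at about 40% in these data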;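 further: peak over basal fluorescence ratio in a 140 s read after ATP addition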
CHO-K1 Ca antag: counter-screen for M1 antagonists: effect in parental CHO-K1 cells | inhibition, % at 3 µM | ATP-induced calcium, Fluo-8 fluorescence | 0.6% of 360,000 active | AID 602250;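 active means inhibition above a per-plate cutoff, the plate's mean sample inhibition plus 3 SD, cut at about 24% in these data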;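 further: 0% = DMSO plus EC80 ATP and 100% = DMSO alone without ATP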
The depositor's hits bear a star; . = not tested or not shown.

SMILES	CHRM1 agonist	M1 antag	M1 ag parental	M1 PAM	CHO-K1 Ca PAM	CHO-K1 Ca antag
CC1CCCN(Cc2cccc(Oc3ccccc3)c2)C1 (stereo not drawn)	-9	16	0	-17	8	0
CCCCCC(C)NC(=O)c1cc(S(=O)(=O)N2CCCCC2)ccc1N1CCOCC1 (stereo not drawn)	-4	-2	-1	11	2	-13
CCOc1ccc(S(=O)(=O)Nc2cccc(C(=O)NCC(c3ccccc3)N(C)C)c2)cc1 (stereo not drawn)	0	24	12	-19	19	-15
CCCCCC(O)(CCN1CCCCC1)c1ccc(OCC)cc1 (stereo not drawn)	-14	99*	1	-32	-4	2
c1csc(CCNc2ncnc3sc4c(c23)CCC4)c1	2	33*	7	-18	-12	18
COc1ccc(NC(=O)CSCC(=O)N(C)CC(=O)Nc2cccc3ccccc23)cc1	-3	-2	1	3	11	-2
CCCNC(=O)c1ccc2nc(-c3ccccc3)c(-c3ccccc3)nc2c1	-4	4	1	1	16	-7
COc1ccc(CC(=O)Nc2nc(OCC(F)(F)F)cnc2-c2ccc(Cl)cc2Cl)cc1	-7	-12	0	4	7	-4
CSCCC(NC(=O)c1ccc(Cl)c([N+](=O)[O-])c1)C(=O)N1CCN(C/C=C/c2ccccc2)CC1 (stereo not drawn)	20*	2	0	-2	5	-11
Cc1cc(C)n2c(Nc3ccc4c(c3)OCCO4)c(CC(C)C)nc2n1	.	.	0	.	11	-10
CC(=O)Nc1nc(C2CC2)cc(-c2ccccc2)c1C#N	-8	2	0	11	10	0
O=C(CN1CCN(c2ccccc2O)CC1)NC(c1ccccc1)c1ccccc1	-6	-3	0	6	10	-3
O=C1CC(NS(=O)(=O)c2ccc(F)cc2)CN1c1ccc2c(c1)OCCO2 (stereo not drawn)	-2	-4	3	5	-9	4
Oc1ccccc1-c1n[nH]c(-c2ccccc2O)n1	7	14	17*	-8	-5	-3
Cc1ccc(C)c(N2CC(C(=O)Nc3cc(C)on3)CC2=O)c1 (stereo not drawn)	2	-3	0	9	13	-6
CC1CC(C)CN(C(=O)/C(=C\c2ccccc2)c2ccccc2)C1 (stereo not drawn)	-9	-6	0	4	9	0
COc1ccc(-n2cc(-c3ccccc3)c3c(NCCCN4CCOCC4)ncnc32)cc1	-6	11	4	-6	-8	-20
CCCCn1nnnc1C(c1cccc2ccccc12)N1CCN(C/C=C/c2ccccc2)CC1 (stereo not drawn)	-5	95*	1	-25	0	14
O=C(CSc1n[nH]c(-c2cccnc2)n1)Nc1ccccc1C(F)(F)F	0	-17	1	8	15	-22
Cn1c(-c2ccc3c(c2)OCO3)cnc1NCc1cccc(Cl)c1	-5	74*	1	-21	9	0
CC(C)NC(=O)c1ccc2c(c1)N(Cc1ccccc1)C(=O)C(C)(C)O2	-3	7	0	0	-2	24*
COc1ccc(OC)c(NC(=O)c2cccc(NC(=O)c3ccco3)c2)c1	-1	-1	4	-6	-1	-7
CC1(OC(=O)C2CCCC2)C(=O)C=C2C=C(c3ccsc3)N(CC3CC3)C=C2C1=O (stereo not drawn)	-13	67*	0	-39	-11	7
CCN=C1SC(C(=O)Nc2cccc(Cl)c2)CC(=O)N1CC (stereo not drawn)	0	38*	7	-9	7	5
COc1cccc(-c2c(C(=O)N/N=C(\C)c3ccc(Cl)s3)nnn2-c2nonc2N)c1	22*	-4	2	13	7	-3
SMILES	CHRM1 agonist	M1 antag	M1 ag parental	M1 PAM	CHO-K1 Ca PAM	CHO-K1 Ca antag
COc1ccc2c(c1)OC[C@H]1[C@H]2N2C(=O)c3ccccc3NC(=O)[C@@]2(C)[C@H]1c1ccccc1	-6	75*	1	-31	23	-10
c1ccc(N2CCN(Cc3ccc4c(c3)OCO4)CC2)nc1	-7	1	0	0	14	2
COc1ccc(CNc2ncnc3cc(Cl)ccc23)cc1OC	-1	9	11	-3	2	-2
O=C(O)/C=C/C(=O)N1CCN(S(=O)(=O)c2cc(C(F)(F)F)ccc2Cl)CC1	-1	5	-1	4	-7	4
[O-]/C(=C(\C(=S)Nc1cccc2ccccc12)[n+]1ccccc1)c1ccc(Cl)s1	-8	-1	0	5	4	1
COc1ccc(CNC(=O)Cc2nn(C)c(=O)c3ccccc23)cc1	4	26	11	-11	-6	24*
CC1(C)CC(=O)c2ccc(OCc3ccc([N+](=O)[O-])cc3)cc2O1	-4	-8	0	1	-20	30*
COc1cccc(NC(=O)Nc2nc(SC)ns2)c1	6	6	14	0	-12	20
CCCOC1CCCN(Cc2nc(-c3ccc(C(=O)OC)cc3)no2)C1 (stereo not drawn)	-3	-14	0	9	12	-5
CC(C)(C)c1ccc(C(=O)Nc2cccc([N+](=O)[O-])c2)cc1	-6	13	7	-14	10	-2
CCCC#CCN1CCN(C23CC4CC(CC(C4)C2)C3)CC1	-11	47*	0	-25	-1	-6
CC(C)(C)OC(=O)C[C@@H]1C/C=C\C[C@H](CC(=O)NCCO)C(=O)N[C@@H](Cc2ccccc2)COC1=O	1	4	0	3	7	-13
O=C(Nc1cccc(C(F)(F)F)c1)c1csc([C@H]2C[C@H](O)[C@@H](CO)O2)n1	-1	-15	1	8	-8	16
COc1ccc(C2=NOC(C(=O)N(C)Cc3ccccc3)C2)cc1 (stereo not drawn)	-5	-8	1	10	20	-10
CSc1ccc(CN2CCC(CO)(Cc3ccc(Cl)cc3)CC2)cc1	-2	56*	3	-23	11	-3
CCN(C[C@H]1N[C@@](Cc2ccccc2)(C(=O)OC)[C@H]2C(=O)N(C)C(=O)[C@@H]12)S(=O)(=O)c1ccc(C(F)(F)F)cc1	0	41*	6	-19	-11	22
CCOC(=O)c1ccc(N2CCN(c3cc(C)ccc3C)CC2)c(N)c1	-8	-4	1	0	-19	-20
CC[n+]1c(-c2ccccc2)csc1Nc1c(C)n(C)n(-c2ccccc2)c1=O	-9	51*	2	-26	17	-5
CC12CCC(C(=O)N(Cc3ccccc3)Cc3ccccc3)(OC1=O)C2(C)C (stereo not drawn)	-6	-14	0	-8	-8	25*
N#Cc1ccc(CN(Nc2ccccc2)c2ccccc2)cc1	-6	3	-1	-9	-12	29*
